This is an account of results in PubChem BioAssay (NCI).

Test systems include NCI-H23 lung; NCI-H226 lung; NCI-H322M lung; HOP-92 NSCLC; NCI-H522 lung; A549/ATCC NSCLC; 786-0 renal; COLO 205 colon; NCI-H460 lung.
Common to all, as to experiment: NCI-60 one-dose screen, 48 h (100 = growth as untreated, 0 = no growth, -100 = all killed)
Holding throughout (settings): 10 µM unless noted

Compounds without any hit were thinned out: in the full panel of roughly 83,000, 20% have a hit.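 Assay: single dose, 48 h. Readout: percent growth (0 = no net growth; negative = cell death). Active: <10.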 Unmarked numbers belong to inactive results. Active and inactive are the calls of the source.

As for `CS(=O)c1cccc(-c2ccc3nc(N)n(-c4ccc(C(F)(F)F)cc4)c(=O)c3c2)c1` (stereo not given), the growth in the test with NCI-H23 lung was 102%; in the test with NCI-H226 lung it was 90.9%; in the test with NCI-H322M lung, 103%; with HOP-92 NSCLC it was 66.1%; with NCI-H522 lung, 80.8%; in the test on A549/ATCC NSCLC it was 93.4%. The growth in the test on 786-0 renal is 97.1%; in the test on COLO 205 colon, 105%.
For `O=c1ssc(Cl)c1-c1ccccc1`, the growth in the test with NCI-H23 lung was 99.5%; in the test with NCI-H226 lung, 99.1%; in the test with NCI-H322M lung, 105%; with NCI-H460 lung, 99%; in the test with HOP-92 NSCLC it was 72.5%; in the test with NCI-H522 lung, 112%. Besides, the growth in the test on A549/ATCC NSCLC is 106%; in the test on 786-0 renal, 107%; with COLO 205 colon, 85.1%.
As for `COc1nc2c(c(=O)n1C)CN(c1ccccc1)C(=O)CN2C`, the growth in the test on NCI-H23 lung was 56.9% [100 µM]; with NCI-H226 lung, 52.3% [100 µM]; in the test with NCI-H322M lung, 62.1% [100 µM]; in the test on NCI-H460 lung, 59.4% [100 µM]; with HOP-92 NSCLC, 56.9% [100 µM]; in the test on NCI-H522 lung, 67% [100 µM]. Further, the values for the growth in the test on A549/ATCC NSCLC, in the test with 786-0 renal and in the test with COLO 205 colon were 55.7% [100 µM], 55.2% [100 µM] and 68.8% [100 µM], respectively.
`CC(C)CCC[C@@H](C)[C@H]1CC[C@H]2[C@@H](Nc3ccc(O)cc3)CCC[C@]12C`: the growth in the test with NCI-H23 lung was 84.2%; in the test on NCI-H226 lung it was 105%; in the test on NCI-H322M lung, 105%; in the test on NCI-H460 lung, 104%; in the test with HOP-92 NSCLC it was 136%; in the test on NCI-H522 lung, -42.6% (active). Also, the growth with A549/ATCC NSCLC is 95.5%; in the test on 786-0 renal, 109%; in the test on COLO 205 colon, 95.5%.
With `Cc1ccc2nc(NC(=O)CSc3nc(-c4ccccc4)c(C#N)c(=O)n3Cc3ccccc3)sc2c1`, the growth in the test with NCI-H23 lung is 85.9%; in the test with NCI-H226 lung it was 85.2%; in the test on NCI-H322M lung, 96.4%; with NCI-H460 lung, 98.3%; in the test on HOP-92 NSCLC, 54.9%; with NCI-H522 lung, 30.5%. For the same molecule, the growth was 104% with A549/ATCC NSCLC, 99.3% with 786-0 renal and 104% in the test on COLO 205 colon.
Take `C[C@]12CC[C@@H]3c4cc(OC(F)F)c(O)cc4CC[C@H]3[C@@H]1CC[C@@H]2OS(N)(=O)=O`: the growth in the test with NCI-H23 lung was 3.46% (active); with NCI-H226 lung, 57.4%; with NCI-H322M lung, 45.4%; with NCI-H460 lung, 13.9%; with HOP-92 NSCLC, 74.6%; in the test on NCI-H522 lung, 26%. Also, the results for the growth in the test with A549/ATCC NSCLC, in the test with 786-0 renal and in the test on COLO 205 colon were 31.3%, 56.4% and 10.7%, respectively.
Regarding `O=C(N/N=C/c1ccncc1)c1ccc(C(F)(F)F)nc1Nc1cccc(C(F)(F)F)c1`, the growth in the test on NCI-H23 lung is 21.4%; in the test on NCI-H226 lung, 23.7%; in the test with NCI-H322M lung, 8.36% (active); in the test on NCI-H460 lung, 14.3%; in the test on HOP-92 NSCLC, 3.81% (active); in the test on NCI-H522 lung, -9.51% (active). The growth in the test with A549/ATCC NSCLC was 16.1%; in the test on 786-0 renal it was -27.9% (active); in the test with COLO 205 colon, -3.93% (active).
For the molecule `O=C1/C(=C/c2ccc(F)cc2)C=C(c2ccccc2)N1CCc1ccccc1`, the growth in the test with NCI-H23 lung was 70.8%; with NCI-H226 lung it was 51.9%; in the test on NCI-H322M lung, 65.6%; in the test on NCI-H460 lung, 61.3%; in the test with HOP-92 NSCLC it was 7.45% (active); in the test with NCI-H522 lung it was 42.9%. Besides, the values for the growth in the test with A549/ATCC NSCLC, in the test with 786-0 renal and in the test on COLO 205 colon were 40.8%, 27.6% and 71.9%, respectively.
In the case of `Cc1c(C(=O)NC(Cc2ccccc2)C(O)C(=O)NCc2ccc(F)cc2)[nH]c2ccccc2c1=O` (stereo not given), the growth was 99.8% in the test with NCI-H23 lung; 105% in the test on NCI-H226 lung; 101% in the test with NCI-H322M lung; 104% in the test on NCI-H460 lung; 108% in the test with HOP-92 NSCLC; 93.5% with NCI-H522 lung. Also, the growth with A549/ATCC NSCLC is 101%; in the test on 786-0 renal, 104%; in the test on COLO 205 colon it was 111%.
As to `COC(=O)[C@]12CC[C@@H](C)[C@H](C)[C@@H]1C1=CC[C@@H]3[C@@]4(C)C(C=O)=C[C@@](C)(COC(=O)c5ccco5)[C@@H]4C(=O)C[C@@]3(C)[C@]1(C)CC2`, the growth with NCI-H23 lung is 26.3%; with NCI-H226 lung it was 22.5%; in the test with NCI-H322M lung it was 69.6%; in the test on NCI-H460 lung, 18.1%; in the test with HOP-92 NSCLC, 31.8%; with NCI-H522 lung, 10.7%. Moreover, the growth in the test on A549/ATCC NSCLC is 10.1%; with 786-0 renal, 43.4%; in the test on COLO 205 colon it was -59.5% (active).
As for `N#C/C(=C/C=C/c1cccc(Cl)c1)S(=O)c1ccccc1` (stereo not given), the growth in the test on NCI-H23 lung is -43.6% (active); in the test on NCI-H226 lung, -33% (active); with NCI-H322M lung it was -44.9% (active); in the test on NCI-H460 lung, -22.1% (active); with HOP-92 NSCLC, -60.9% (active); in the test with NCI-H522 lung, -89.2% (active). For the same molecule, the growth in the test on A549/ATCC NSCLC was 1.83% (active); in the test on 786-0 renal it was -88.7% (active); in the test on COLO 205 colon, -63.1% (active).
For the molecule `NCCCNc1nc2ccccc2c2c(=O)c3cccc(Cl)c3sc12`, the growth in the test on NCI-H23 lung was 44.7%; in the test with NCI-H226 lung, 59.6%; in the test with NCI-H322M lung it was 22.4%; in the test with NCI-H460 lung it was -75% (active); in the test on HOP-92 NSCLC, 38.1%; with NCI-H522 lung it was -48.5% (active). In addition, the growth in the test with A549/ATCC NSCLC was -2.55% (active); in the test with 786-0 renal, 33.6%; with COLO 205 colon, -50.6% (active).
Regarding `CC(C)=C[C@@H]1c2c(c3ccccc3n(C)c2=O)O[C@H]2c3c(c4ccccc4n(C)c3=O)OC(C)(C)[C@@H]12`, the growth in the test on NCI-H23 lung is 99.6%; with NCI-H226 lung it was 101%; in the test on NCI-H322M lung, 112%; in the test on NCI-H460 lung, 75.3%; with HOP-92 NSCLC, -4.59% (active); with NCI-H522 lung, 53.4%. Also, the results for the growth in the test on A549/ATCC NSCLC, with 786-0 renal and in the test with COLO 205 colon were 89.3%, 93.5% and 95.3%, respectively.
For `CC1(C)OC2C(CO[Si](C)(C)C(C)(C)C)OC(n3c(I)c(C#C[Si](C)(C)C)c(=O)[nH]c3=O)C2O1` (stereo not given), the growth with NCI-H23 lung was 76.9%; in the test with NCI-H226 lung, 103%; in the test on NCI-H322M lung, 106%; in the test with NCI-H460 lung, 106%; in the test on HOP-92 NSCLC it was 98.8%; with NCI-H522 lung, 90%. Further, the figures for the growth in the test on A549/ATCC NSCLC, with 786-0 renal and in the test on COLO 205 colon were 94.9%, 93.9% and 111%, respectively.
